# Assay results from PubChem BioAssay (NCATS).
# Records with an inconclusive call do not appear. The source made the active and inactive calls. The call rests on the fitted dose curve; in most records, active means well fitted cell-killing curve with a large enough effect; inconclusive means small, poorly fitted or top-dose-only effect; inactive means no such curve, though single readings can be large or run the other way.
# Assay: Cell Viability - LYMP2-001 (AID 921);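 further: cells exposed to compound for 24 h at 37 °C; 0% = DMSO only and full inhibition = tetraoctylammonium bromide control wells; nearly all actives have a fitted effect of over 70% in size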
# Conditions: LYMP2-001 lymphoblastoid cell viability; series mostly up to 92.2 µM; activity change, negative = cytotoxic: at the top concentration
# Text: NIH Chemical Genomics Center [NCGC]
# NIH Molecular Libraries Screening Centers Network [MLSCN]
# National Institutes of Environmental Health Sciences [NIEHS]
# National Toxicology Program [NTP]
# We have developed a 1536-well cell-based assay for quantitative high throughput screening (qHTS) against a number of cell lines to determine in vitro cytotoxicity of small molecules. This particular assay uses a human lymphoblastoid cell line (LYMP2-001) purchased from Coriell Institute for Medical Research.
# NCGC Assay Protocol Summary:
# The CellTiter-Glo luminescent cell viability assay (Promega) is a homogeneous method to measure the number of viable cells in culture. The end point readout of this assay is based on quantitation of intracellular ATP, an indicator of metabolic activity, using the luciferase reaction. Luciferase catalyzes the oxidation of beetle Luciferin to oxyluciferin and light in the presence of ATP. The luminescent signal is proportional to amount of ATP present.
# Using the CellTiter-Glo luminescent cell viability assay, the amount of cellular ATP was measured in the lymphoblastoid cell line with complete culture medium following compound treatment for 24 hours. The assay was performed in opaque white Kalypsys 1536-well plates. In the screen, tetraoctylammonium bromide was used as positive control. Library compounds were measured for their ability to cause acute toxicity in the cell line, as reflected by a decrease in intracellular ATP levels, in a concentration-dependent manner. […] AC50 values were determined from concentration-response data modeled with the standard Hill equation.
# qHTS protocol for CellTiter Glo lymphoblastoid cellular assay
# [Step] [Parameter] [Value] [Description]
# 1. Reagent; 5 uL; 2500 lymphoblastoid cells/well
# 2. Time; 5 hr; 37 C incubation
# 4. Controls; 23 nL; Tetraoctylammonium bromide 6.4pM to 92 uM
# 5. Time; 24 hr; 37 C incubation
# 6. Reagent; 5 uL; CellTiter Glo reagent
# 7. Time; 30 min; Room Temperature
# 8. Detection; Luminescence; Viewlux plate reader
# Keywords: cell viability, cytotoxicity, lymphoblastoid cell line, luminescence, NTPHTS, NTPHTS_NCGC, NIEHS, DSSTox, MLSMR, MLSCN, NIH Roadmap, qHTS, NCGC
row,Compound,"activity change, negative = cytotoxic"
1,O=P(OCCCl)(OCCCl)OCCCl,-11.9% (inactive)
2,N#CC(O)c1ccccc1 (stereo not given),-5.68% (inactive)
3,Cc1cc(-c2cc(C)c(N)c(C)c2)cc(C)c1N,-26.3% (inactive)
4,BrCCc1ccccc1,5.95% (inactive)
5,Oc1cccc(Cl)c1,-21.4% (inactive)
6,O=C(O)CBr,-28.4% (inactive)
7,ClCCCCl,3.79% (inactive)
8,Cc1cccc(C)c1N,-6.15% (inactive)
9,O=C(Cc1ccccc1)OCc1ccccc1,3.95% (inactive)
10,Clc1ccc(C(c2ccccc2Cl)C(Cl)(Cl)Cl)cc1 (stereo not given),3.53% (inactive)
11,O=Cc1ccc2c(c1)OCO2,-15.8% (inactive)
12,Nn1cnnc1,-16.2% (inactive)
13,BrC(Br)Br,-6.69% (inactive)
14,C=CCOCC1CO1 (stereo not given),-3.47% (inactive)
15,CSSC,-4.8% (inactive)
16,ClC(Cl)(Cl)C(Cl)(Cl)Cl,-6.36% (inactive)
17,OCCBr,-1.76% (inactive)
18,Nc1ncc([N+](=O)[O-])s1,7.56% (inactive)
19,c1ccc(N=NNc2ccccc2)cc1,-15.6% (inactive)
20,O=S(=O)(O)F,-12.7% (inactive)

row,Compound,"activity change, negative = cytotoxic"
1,OCCCCO,2.42% (inactive)
2,S=C1NCCN1,-4.13% (inactive)
3,Cl/C=C/Cl,-11.5% (inactive)
4,c1ccc(OCC2CO2)cc1 (stereo not given),-8.05% (inactive)
5,OCC(Cl)CCl (stereo not given),-3.44% (inactive)
6,Oc1c(Cl)cccc1Cl,-9.95% (inactive)
7,Nc1ccc(Cc2ccc(N)c(Cl)c2)cc1Cl,0.0655% (inactive)
8,CC(C)Br,9.8% (inactive)
9,CN(C)c1ccccc1,0.0269% (inactive)
10,O=[N+]([O-])c1cccc(O)c1,-20% (inactive)
11,ClCCOCOCCCl,-14.3% (inactive)
12,ClCc1ccccc1,2.73% (inactive)
13,Nc1ccc(Oc2ccc(N)cc2)cc1,-3.08% (inactive)
14,Cc1ccc(OP(=O)(Oc2ccc(C)cc2)Oc2ccc(C)cc2)cc1,-11.6% (inactive)
15,CCN(CC)N=O,0.205% (inactive)
16,O=[N+]([O-])CCO,-24.6% (inactive)
17,CCCN(CCC)c1c([N+](=O)[O-])cc(C(F)(F)F)cc1[N+](=O)[O-],-12.6% (inactive)
18,CCOC(=O)C1OC1(C)c1ccccc1 (stereo not given),-3.85% (inactive)
19,CCCCCC[N+](=O)[O-],-19.9% (inactive)
20,O=NN1CCCCC1,-2.45% (inactive)
